From the supplement of paper PMC12669032

How the values were obtained:
Experiment in all cases: growth AUC relative to DMSO control (median of replicates) (fraction); higher = more growth (less inhibition), active = hit call of the paper
Details in all cases: 20 µM; 24 h;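 active = AUC reduced over 20% with Padj below 0.05 in at least 2 of 3 replicates; inactive = otherwise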
Akkermansia muciniphila = system: Akkermansia muciniphila
In short: (§1)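 Gut bacteria were grown singly in mGAM at 37 °C without oxygen, from OD600 0.05, alongside 20 µM compound in 1% DMSO, and OD600 was read each hour for 24 h. Area under the growth curve was normalised to the median of solvent-only wells per plate, or to row and column medians on the industrial chemical plate. The minimum OD was set to 0 beforehand, and the reported value is the median of three biological replicates grown on separate days.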

Bacteroides caccae = system: Bacteroides caccae
In short: as §1

Bacteroides clarus = system: Bacteroides clarus
In short: as §1

Bacteroides dorei = system: Bacteroides dorei
In short: as §1

Bacteroides stercoris = system: Bacteroides stercoris
In short: as §1

[1] = system: Bacteroides thetaiotaomicron
In short: as §1

Bacteroides uniformis = system: Bacteroides uniformis
In short: as §1

[2] = system: Bifidobacterium longum subsp. longum
In short: as §1

Clostridium difficile = system: Clostridium difficile
In short: as §1

Collinsella aerofaciens = system: Collinsella aerofaciens
In short: as §1

Coprococcus comes = system: Coprococcus comes
In short: as §1

Escherichia coli ED1a = system: Escherichia coli ED1a
In short: as §1

Escherichia coli IAI1 = system: Escherichia coli IAI1
In short: as §1

Eubacterium rectale = system: Eubacterium rectale
In short: as §1

[3] = system: Fusobacterium nucleatum subsp. animalis
In short: as §1

Lactobacillus gasseri = system: Lactobacillus gasseri
In short: as §1

Lactobacillus paracasei = system: Lactobacillus paracasei
In short: as §1

Odoribacter splanchnicus = system: Odoribacter splanchnicus
In short: as §1

[4] = system: Parabacteroides distasonis
In short: as §1

Parabacteroides merdae = system: Parabacteroides merdae
In short: as §1

Measured: growth AUC

COC(=O)CC(NC(=O)[C@@H](NC(=O)OC(C)C)C(C)C)c1ccc(Cl)cc1 (stereo not given in full)
inactive: Akkermansia muciniphila 1.08 | Bacteroides caccae 0.934 | Bacteroides clarus 0.991 | Bacteroides dorei 1.02 | Bacteroides stercoris 1.34 | [1] 0.981 | Bacteroides uniformis 0.934 | [2] 1.01 | Clostridium difficile 1.01 | Collinsella aerofaciens 0.963 | Coprococcus comes 0.954 | Escherichia coli ED1a 1.02 | Escherichia coli IAI1 0.986 | Eubacterium rectale 0.993 | [3] 1.11 | Lactobacillus gasseri 1.01 | Lactobacillus paracasei 0.992 | Odoribacter splanchnicus 0.87 | [4] 0.954 | Parabacteroides merdae 1.01

Nc1nc2ccccc2[nH]1
inactive: Akkermansia muciniphila 1.06 | Bacteroides caccae 0.96 | Bacteroides clarus 1.01 | Bacteroides dorei 0.911 | Bacteroides stercoris 1.01 | [1] 1.02 | Bacteroides uniformis 0.94 | [2] 1.03 | Clostridium difficile 0.973 | Collinsella aerofaciens 0.943 | Coprococcus comes 0.971 | Escherichia coli ED1a 0.976 | Escherichia coli IAI1 0.986 | Eubacterium rectale 1.08 | [3] 0.932 | Lactobacillus gasseri 0.883 | Lactobacillus paracasei 0.969 | Odoribacter splanchnicus 0.942 | [4] 0.615 | Parabacteroides merdae 0.933

Oc1cccc2ccccc12
inactive: Akkermansia muciniphila 1 | Bacteroides caccae 1.04 | Bacteroides clarus 1 | Bacteroides dorei 0.987 | Bacteroides stercoris 0.943 | [1] 0.993 | Bacteroides uniformis 0.976 | [2] 0.999 | Clostridium difficile 0.98 | Collinsella aerofaciens 0.959 | Coprococcus comes 0.96 | Escherichia coli ED1a 0.994 | Escherichia coli IAI1 0.982 | Eubacterium rectale 0.957 | [3] 0.988 | Lactobacillus gasseri 0.976 | Lactobacillus paracasei 1.02 | Odoribacter splanchnicus 0.975 | [4] 0.983 | Parabacteroides merdae 0.997

CCCCCCCCc1c(CC)nc2ncnn2c1N
inactive: Akkermansia muciniphila 1.05 | Bacteroides caccae 1.03 | Bacteroides clarus 0.991 | Bacteroides dorei 0.989 | Bacteroides stercoris 0.953 | [1] 0.97 | Bacteroides uniformis 0.973 | [2] 0.995 | Clostridium difficile 0.972 | Collinsella aerofaciens 0.926 | Coprococcus comes 1.01 | Escherichia coli ED1a 0.986 | Escherichia coli IAI1 0.978 | Eubacterium rectale 0.988 | [3] 1.04 | Lactobacillus gasseri 0.904 | Lactobacillus paracasei 0.931 | Odoribacter splanchnicus 0.989 | [4] 0.946 | Parabacteroides merdae 0.964

CN(C)C(N)=O
inactive: Akkermansia muciniphila 1.05 | Bacteroides caccae 0.949 | Bacteroides clarus 0.998 | Bacteroides dorei 0.982 | Bacteroides stercoris 1.05 | [1] 0.99 | Bacteroides uniformis 0.971 | [2] 0.973 | Clostridium difficile 1.03 | Collinsella aerofaciens 0.977 | Coprococcus comes 0.993 | Escherichia coli ED1a 1.01 | Escherichia coli IAI1 0.953 | Eubacterium rectale 0.967 | [3] 1.01 | Lactobacillus gasseri 0.983 | Lactobacillus paracasei 1.03 | Odoribacter splanchnicus 1.03 | [4] 0.968 | Parabacteroides merdae 1.01

CCN(CC)C(=O)c1cccc(C)c1
inactive: Akkermansia muciniphila 1.03 | Bacteroides caccae 0.985 | Bacteroides clarus 1.03 | Bacteroides dorei 1.05 | Bacteroides stercoris 1.05 | [1] 0.975 | Bacteroides uniformis 0.998 | [2] 1.02 | Clostridium difficile 0.982 | Collinsella aerofaciens 0.952 | Coprococcus comes 0.974 | Escherichia coli ED1a 1 | Escherichia coli IAI1 1.01 | Eubacterium rectale 1.06 | [3] 1.04 | Lactobacillus gasseri 0.966 | Lactobacillus paracasei 0.977 | Odoribacter splanchnicus 1.13 | [4] 1.01 | Parabacteroides merdae 1.04

CC[N+](CC)(CC(=O)Nc1c(C)cccc1C)Cc1ccccc1.O=C([O-])c1ccccc1
inactive: Akkermansia muciniphila 1.24 | Bacteroides caccae 0.992 | Bacteroides clarus 1.05 | Bacteroides dorei 1.04 | Bacteroides stercoris 1.11 | [1] 0.999 | Bacteroides uniformis 0.993 | [2] 0.98 | Clostridium difficile 1.04 | Collinsella aerofaciens 1 | Coprococcus comes 1.04 | Escherichia coli ED1a 1.01 | Escherichia coli IAI1 1.04 | Eubacterium rectale 1.14 | [3] 1.02 | Lactobacillus gasseri 0.967 | Lactobacillus paracasei 1.05 | Odoribacter splanchnicus 0.995 | [4] 1.06 | Parabacteroides merdae 1.05

C=CCO/N=C(\CCC)C1=C([O-])CC(C)(C)C(C(=O)OC)C1=O.[Na+] (stereo not given)
inactive: Akkermansia muciniphila 1.2 | Bacteroides caccae 1 | Bacteroides clarus 1.03 | Bacteroides dorei 0.933 | Bacteroides stercoris 1.07 | [1] 1.02 | Bacteroides uniformis 1.01 | [2] 1.05 | Clostridium difficile 1.05 | Collinsella aerofaciens 1.03 | Coprococcus comes 1.03 | Escherichia coli ED1a 1.02 | Escherichia coli IAI1 1.02 | Eubacterium rectale 1.12 | [3] 1.12 | Lactobacillus gasseri 0.892 | Lactobacillus paracasei 1.04 | Odoribacter splanchnicus 1.05 | [4] 1.01 | Parabacteroides merdae 1.06

COc1cc(OC)nc(NC(=O)NS(=O)(=O)Nc2ccccc2C(=O)N(C)C)n1
inactive: Akkermansia muciniphila 1.01 | Bacteroides caccae 1 | Bacteroides clarus 0.983 | Bacteroides dorei 1.02 | Bacteroides stercoris 0.982 | [1] 0.986 | Bacteroides uniformis 1.01 | [2] 0.975 | Clostridium difficile 0.974 | Collinsella aerofaciens 0.992 | Coprococcus comes 0.994 | Escherichia coli ED1a 0.981 | Escherichia coli IAI1 0.992 | Eubacterium rectale 0.972 | [3] 0.94 | Lactobacillus gasseri 1.03 | Lactobacillus paracasei 0.939 | Odoribacter splanchnicus 0.997 | [4] 1.03 | Parabacteroides merdae 1.02
